Assay results taken from PubChem BioAssay AID463173 (ICCB-Longwood Screening Facility, Harvard Medical School, 2010).
Among all 52,000 compounds or so, about 1,700 (3.3%) were called active. Rule as the data show it: active = survival mostly below about 52% (no sharp cut-off); inactive = mostly above about 56%. The list comes from a sample in which actives are over-represented; it also holds similar structures and randomly drawn compounds.

These molecules were tested on Wild type (assay: S. aureus survival, RN4220 and DeltatarO strains – OD600, teichoic acid synthesis inhibitors, primary screen (AID 463173)). Conditions: S. aureus RN4220 wild type/DeltatarO growth, OD600, 18 h, active compounds read low, screened at 18.75 µg/mL (by protocol).
In the case of `O=C(O)c1ccccc1NC(=O)N1c2ccccc2Sc2ccccc21`, the survival is reported as 28% (inactive). In the case of `Cc1ccc(-n2ncc(C(=O)NCc3ccc4c(c3)OCO4)c2C2CCN(C(=O)OC(C)(C)C)CC2)cc1C`, the survival is reported as 82% (inactive). For `CCOc1nc(-c2ccccc2)ccc1-c1noc(-c2ccc(C)cc2)n1`, the survival was 109% (inactive). For `COc1ccc(CC(=O)Nc2ccc(-c3nc4ccccc4s3)c(C)c2)cc1`, the survival was 69% (inactive). For `CNC(=O)N(O)C1N(c2ccccc2)C(=S)SC1(C)C` (stereo unspecified), the survival was 109% (inactive). `CCOc1ccccc1NC(=O)N1c2ccccc2Sc2ccccc21` was tested, and the survival was 61% (inactive). In the case of `CCOc1ccc(NC(=O)CSc2nc(-c3cccc(Cl)c3)nc3c2Cc2c(CO)cnc(C)c2O3)cc1`, the survival is reported as 84% (inactive). For `CCOC(=O)c1cnc2ccc(OCC)cc2c1N1CCN(c2ccccc2F)CC1`, the survival was -12% (active). In the case of `COc1ccccc1-c1nnc(SCC(=O)OC(C)C)n1-c1ccccc1`, the survival is reported as 115% (inactive). In the case of `Cc1cc(-c2nc3ncccc3o2)ccc1NC(=O)COc1cc(C)c(Cl)c(C)c1`, the survival is reported as 80% (inactive). For `O=c1[nH]c(SCc2cccc(Cl)c2)nc2c1CCC2`, the survival was 91% (inactive). For `CC1(c2ccccc2)CC(C)(C)N(C(=O)c2cccc(Cl)c2)c2ccccc21` (stereo unspecified), the survival was 6% (active). In the case of `CCOc1ccc(C(C)N)cc1` (stereo unspecified), the survival is reported as 102% (inactive). In the case of `CC(=O)N1CCc2cc(S(=O)(=O)NC(Cc3ccccc3)C(=O)Nc3ccc(C)cc3C)ccc21` (stereo unspecified), the survival is reported as 74% (inactive). `Cc1cc2c(cc1NS(=O)(=O)c1ccc(Br)cc1)n(C)c(=O)c(=O)n2C` was tested, and the survival was 129% (inactive). `Cc1cccc(NC(=O)N2CCC(CN3CCCCCC3)CC2)c1C` was tested, and the survival was 55% (inactive). With `CC(=O)NC(C)c1nc2ccccc2n1Cc1ccccc1Cl` (stereo unspecified) the survival was 91% (inactive). With `CCc1c(C)nc2nncn2c1Nc1ccc(C)c(F)c1` the survival was 83% (inactive). With `Cc1ccc(CNC(=O)CCCCCn2c(=O)[nH]c3ccccc3c2=O)cc1` the survival was 146% (inactive). `Cc1cc(C)c(S(=O)(=O)Nc2ccc3oc4c(c3c2)CCCC4)cc1C` was tested, and the survival was 72% (inactive). With `CCCCCn1c(-c2ccc(OC)c(OC)c2)nc2ccccc21` the survival was 1% (active). For `CCn1c(=O)c2cc(C(=O)N(CCN(C)C)Cc3ccccc3)sc2c2ccccc21`, the survival was 75% (inactive). `COc1ccc(-c2noc(CN(C(=O)COc3cc(C)c(Br)c(C)c3)C(C)C)n2)cc1` was tested, and the survival was 7% (active). In the case of `CNC(=O)c1ccc2c(c1)N=C(C)c1cc(C)ccc1S2`, the survival is reported as 80% (inactive). In the case of `CCOC(=O)Cn1c(=O)n(-c2ccccc2OC)c2nc(-c3ccc(C(C)C)cc3)nc(C(N)=O)c21`, the survival is reported as 82% (inactive). With `O=C(CCS(=O)(=O)c1cc2c(cc1Cl)NC(=O)CO2)NCCc1ccc(Cl)cc1` the survival was 116% (inactive). For `CCc1nc(C)cn1S(=O)(=O)c1ccc(Cl)c(Cl)c1OC`, the survival was 77% (inactive). `CC(=O)c1cccc(NC(=O)CCCSc2nc(-c3ccco3)cc(C(F)(F)F)n2)c1` was tested, and the survival was 52% (inactive). For `O=C(NCC(c1cccs1)S(=O)(=O)c1cccs1)c1ccccc1` (stereo unspecified), the survival was 70% (inactive). With `O=C(Nc1ccc(F)c(Cl)c1)C1CCN(S(=O)(=O)c2ccc3c(c2)CCCN3C(=O)C2CCC2)CC1` the survival was 67% (inactive). With `Cc1cc(Nc2ccc(C(=O)O)c(O)c2)n2ncnc2n1` the survival was 72% (inactive). In the case of `Oc1c(C(c2ccccc2Cl)N2CCCC2)sc2nc(-c3ccco3)nn12` (stereo unspecified), the survival is reported as 82% (inactive). In the case of `Cc1ccn2c(Nc3ccc(C(C)C)cc3)c(-c3cccs3)nc2c1`, the survival is reported as 53% (inactive). In the case of `CCc1ccc(NC(=O)c2ccc(F)c(S(=O)(=O)NC3CCCCCC3)c2)cc1`, the survival is reported as -4% (active). `Cc1cc(C)n2nc(CNS(=O)(=O)c3ccc(F)cc3)nc2n1` was tested, and the survival was 88% (inactive). For `COc1ccc(C2CC(=O)N(Cc3ccc(F)cc3)c3ccccc3S2)cc1` (stereo unspecified), the survival was 30% (inactive). `CCOC(=O)CSc1nc(-c2ccc(C)cc2C)cc(-c2ccccc2)c1C#N` was tested, and the survival was 63% (inactive). With `OCCN(CCO)c1ncnc2c1cnn2-c1ccc(F)cc1` the survival was 1% (active). For `CC1CCCN(c2csc3ccccc3c2=O)C1` (stereo unspecified), the survival was 97% (inactive). For `CCCNC(=O)Cn1nc(-c2ccc(F)cc2)c2cnc3ccc(F)cc3c21`, the survival was 82% (inactive). With `CCc1ccc(NC(=O)N(Cc2c[nH]c3ccccc23)C2CCCCC2)cc1` the survival was 93% (inactive). In the case of `COc1ccc(N(C(=O)COc2ccc(Br)cc2)S(=O)(=O)c2ccc(C)cc2)cc1`, the survival is reported as 87% (inactive). With `COc1cc2c(cc1OC)n(CC(=O)c1cc(C)ccc1C)c(=O)n1nc(CCn3nc(C)cc3C)nc21` the survival was 71% (inactive). For `CC(=O)c1ccc(NC(=O)Cn2nc(C(F)(F)F)c3c2CCC3)cc1`, the survival was 66% (inactive). With `COc1ccc(-c2cc(C(F)(F)F)nc(SCC(=O)N(C)Cc3ccccc3)n2)cc1` the survival was -1% (active). In the case of `COc1cccc2sc(N3CCN(C(=O)CS(=O)(=O)c4ccc(Cl)cc4)CC3)nc12`, the survival is reported as -6% (active). `Cc1ccc(C(=O)n2nc(C)c(S(=O)(=O)N3CCOCC3)c2C)cc1` was tested, and the survival was 85% (inactive). `COc1ccc(OC)c(CNC(=O)c2cc(=O)[nH]c3ccc(S(=O)(=O)N4CCCCC4C)cc23)c1` (stereo unspecified) was tested, and the survival was 1% (active). With `CCOC(=O)c1ccc(NC(=O)CSc2nc(C)c(Cc3ccccc3)c(=O)[nH]2)cc1` the survival was 80% (inactive). With `Cc1ccc(CSc2nc3ccncc3n2Cc2nc(-c3ccccc3C)oc2C)cc1` the survival was 0% (active). With `COC(=O)c1sccc1S(=O)(=O)N(CC(=O)Nc1cc(C)ccc1C)c1ccc(C)c(C)c1` the survival was 78% (inactive). With `CCOc1cc(C(=O)OCc2cc(=O)n3c(C)csc3n2)cc(OCC)c1OCC` the survival was -3% (active). In the case of `CCN(Cc1ccccc1)c1ncnc2c1cnn2-c1ccc(F)cc1`, the survival is reported as 55% (inactive). With `CCOC(=O)c1c(Nc2cc(C)cc(C)c2)nnc(-c2ccccc2)c1-c1ccccc1` the survival was 38% (inactive). In the case of `COc1ccc(-c2cc(C(F)(F)F)nc(SCC(=O)N3CCCCC3)n2)cc1`, the survival is reported as 97% (inactive). With `CCC(C)Nc1ncnc2c1cnn2-c1ccc(F)cc1` (stereo unspecified) the survival was 71% (inactive). In the case of `CCc1cccc(NC(=O)CCn2nc(C)cc2C)c1`, the survival is reported as 77% (inactive). In the case of `COc1ccc(CNC(=O)c2cc3cc4ccc(C)cc4nc3o2)cc1`, the survival is reported as 88% (inactive). With `CCC(=O)Oc1c(Sc2ccc(C)cc2)c(C)nn1-c1ccccc1` the survival was 55% (inactive). For `Cc1ccc(-c2nc(C)c(CCNS(=O)(=O)c3ccccc3F)s2)cc1`, the survival was 67% (inactive). In the case of `COc1ccc2cc(C(=O)NCc3ccc4c(c3)CCN4C(=O)c3ccccc3)[nH]c2c1`, the survival is reported as -3% (active). With `CCn1c(=O)cc(OCC(=O)N(C)c2ccc(OC)cc2)c2ccccc21` the survival was 78% (inactive). In the case of `Cc1cccc(CCNC(=O)c2nn(C)c3c2CSc2ccccc2-3)c1`, the survival is reported as 87% (inactive). `CC1CCCN(C(=O)c2cc3c(Cl)nc4ccccc4c3s2)C1` (stereo unspecified) was tested, and the survival was -2% (active). With `CCCCOc1ccc(Cn2c(=O)oc3ccccc32)cc1` the survival was 113% (inactive). With `Cc1ccccc1NC(=O)CSc1nnc(C)c(=O)[nH]1` the survival was 89% (inactive).
